SMILES strings stand for the structures. Compounds without any hit were thinned out: in the full panel of roughly 83,000, 20% have a hit.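 Values shown are percent growth following 48 h exposure of cells in 96-well plates to a single concentration of compound; below 10 was considered active.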 Unmarked numbers belong to inactive results. Calls of active or inactive are those of the source.

The test system of the test is NCI-H522 lung. As to the kind of experiment: NCI-60 one-dose screen, 48 h (100 = growth as untreated, 0 = no growth, -100 = all killed). To be noted: 10 µM unless noted.
For the compound `Fc1ccc(COc2ccc(Nc3ncnc4sc5c(c34)CCCC5)cc2)cc1`, the growth was 73%.

Regarding `COc1cc(C2Cc3ncccc3-c3[nH]c(=O)c4cccnc4c32)cc(OC)c1OC` (stereo not given), the growth is -31% (active). For `O=C(c1ccc(Cl)cc1Cl)N1c2ccccc2Sc2ccccc21`, the growth was 63.7%.

As for `O=C(N/N=C/c1ccc([N+](=O)[O-])cc1)c1ccc2nc(-c3ccc(Cl)cc3)[nH]c2c1`, the growth is 33%. In the case of `O=C(NCc1ccccc1O)c1cccc2ccccc12` it was 65.8%; in that of `CC1=C(C(=O)n2c3ccccc3c3ccccc32)C(c2cccc([N+](=O)[O-])c2)C(C(=O)n2c3ccccc3c3ccccc32)=C(C)N1`, 101%; in that of `COc1ccc(/C=C/C(=O)c2ccc(NC(=O)CSc3nnc(-c4cc(-c5ccccc5)nc5ccccc45)n3-c3ccccc3)cc2)cc1`, 83.9%. Under `Cn1cc(-c2nc(-c3c[nH]c4ccncc34)cs2)c2cc(Br)ccc21` stands -70.8% (active); under `C#Cc1cccc(Oc2ccc(NC(=O)CCl)cc2)c1`, -32.6% [8.25 µM] (active).

Regarding `CC1(C)CC[C@]2(C(=O)N3CCOCC3)CC[C@]3(C)C(=CC[C@@H]4[C@@]5(C)C/C(=C/c6ccncc6)C(=O)C(C)(C)[C@@H]5CC[C@]43C)[C@@H]2C1`, the growth is -1.2% (active). `CC(C)c1ccc(NC(=O)Nc2ccc(NC(=O)c3ccccc3N)cc2)cc1`: the growth is 26.8%. In the case of `Cc1cc(C(=O)Nc2cc(Nc3ncccc3-c3ncnc4nc[nH]c34)ccc2F)cc(C(F)(F)F)c1` it was 63.1%.

Turning to `COc1cc2c3c(n(CCCCNCCCn4c5c(c6cc(OC)c(OC)cc6c4=O)C(=O)c4cc6c(cc4-5)OCO6)c(=O)c2cc1OC)-c1cc2c(cc1C3=O)OCO2`, the growth was 86.8%. For the compound `CNC(=O)c1c(NC(=O)c2ccc(C(C)(C)C)cc2)sc2c(CN(C)C)c(O)ccc12`, the growth was 75.9%. With `CCCCn1sc(=O)n(Cc2ccc(CNC(=O)OCc3ccc4c(Cl)cc(Cl)c(O)c4n3)cc2)c1=O`, the growth is 69.9%. In the case of `O=C1Nc2ccc(F)cc2/C1=N/c1nnc(Sc2ccccc2)s1` it was 77.2%. In the case of `N#Cc1c(N2CCOCC2)nc(=S)[nH]c1-c1ccccc1` it was 59.6%. In the case of `O=C(CSc1nnc2sc(Nc3cccc(Cl)c3)nn12)c1ccc(F)cc1`, the growth was 75.6%. Consider `C=C(CO)[C@@H]1CC[C@]2(COC3CCCCO3)CC[C@]3(C)[C@H](CC[C@@H]4[C@@]5(C)C=C(C=O)C(=O)C(C)(C)[C@@H]5CC[C@]43C)[C@@H]12` (stereo not given in full), for which the growth is -80.5% (active). In the case of `COc1ccc(-c2cc(C(=O)N3N=C(c4ccc(N)cc4)CC3c3ccccc3)c3ccccc3n2)cc1` (stereo not given) it was 23.7%; in that of `COc1ccc(-c2cc(-c3cc(OC)c(OC)c(OC)c3)c(C#N)c(=O)n2CCCCCC(=O)NO)cc1`, 89.5%; in that of `Cn1ccnc1C(=O)/C=C/c1ccc(C(=O)Nc2ccc(F)cc2)cc1`, 7.55% (active). `C=C1C(=O)O[C@H]2[C@H]1CC/C(COC(=O)NCCCCCCCCNC(=O)OC/C1=C/CC[C@@]3(C)O[C@H]3[C@H]3OC(=O)C(=C)[C@@H]3CC1)=C\CC[C@@]1(C)O[C@@H]21`: the growth was -68.7% (active). Under `C/C(C=O)=C\c1ccc2c(c1)OCO2` stands 99.9%. In the case of `COc1cccc(/C=C/C(=O)c2cc3c(N)c(C(=O)Nc4cccc(Cl)c4C)sc3nc2C)c1` it was -69.7% (active); in that of `COC(=O)/C=C1/SC(=Nc2cccc(Cl)c2)N(CCc2c[nH]c3ccc(O)cc23)C1=O`, 11%; in that of `CCC/C(=N\NC(N)=O)C(OC)OC`, 79.9%.

Take `COc1ccc2cc(Cn3cc[n+](Cc4ccc5ccccc5c4)c3)ccc2c1`: the growth is -13.6% (active). In the case of `Cn1c(=O)c2c(c3ccccc31)OC(N)=C(C#N)C21C(=O)c2ccccc2C1=O` it was 95.9%; in that of `CN1CCN(c2ccc3c(c2)nc(NNC(=O)c2cnccn2)c2cccn23)CC1`, 15.7%; in that of `Cc1cc(C)c(-c2c(O)c(Br)c(-c3c(C)cc(C)c(Br)c3C)c(O)c2Br)c(C)c1Br`, -70.3% (active). `CCN(CC)S(=O)(=O)c1ccc(S(=O)(=O)N2CCC[C@@H](C(=O)N3CCN(C(=O)OC(C)(C)C)CC3)C2)cc1`: the growth is 68.4%.

`O=C1/C=C/[C@@H](O)[C@@H]2C[C@@H](O)C[C@H]2/C=C/CCC[C@H](CCOCc2ccccc2)O1`: the growth is -38.8% (active). Under `COc1ccc(C2=Nc3c/c(=C\c4c(O)[nH]c5cc(Cl)ccc45)ccc3=N2)cc1` stands 46%; under `CCCCCCCCCCCCCCCCCCOc1ccccc1CC(=O)NCC[N+]1(C)CCOCC1`, 30.8%; under `Cc1ccc(-c2cc(C(=O)N3N=C(c4ccc(N)cc4)CC3c3ccc(Cl)cc3)c3ccccc3n2)cc1` (stereo not given), -2.26% (active). In the case of `O=C(CN1C(=O)/C(=C/c2ccco2)SC1=S)NCCc1c[nH]c2ccc(F)cc12` it was 82.5%. In the case of `CCN(CC)CCN(CCN(CC)CC)c1ccccc1` it was 79%; in that of `COc1cc(C(=O)C(=O)c2cc(OC)c(O)c(OC)c2)cc(OC)c1O`, 89.6%. For `O=C(/C=C/c1ccc(Br)cc1)c1ccc(-n2cc(CN3CCN(c4cc5c(cc4F)c(=O)c(C(=O)O)cn5C4CC4)CC3)nn2)cc1`, the growth is 78.3%.

The values are drawn from PubChem BioAssay (NCI).
